{"source": "PubChem BioAssay (NCI)", "note": "“And” between values parts separate entries of the source, which are not always exact repeats. Equal entries are not always repeated. The panel holds about 83,000 compounds, 20% with a hit somewhere; the sample as a whole holds those more often.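 Single-concentration screen, 48 h exposure, 96-well plates. Endpoint: percent growth. Below 10 = active.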 The source made the active and inactive calls.", "data": [{"test_system": "MDA-MB-468 breast", "assay": "NCI-60 one-dose screen, 48 h (100 = growth as untreated, 0 = no growth, -100 = all killed)", "settings": "10 µM unless noted", "values": [{"compound": "O=S(=O)(Nc1ccc(Cl)cc1)c1ccc(-c2cnc(C3CC3)o2)cc1", "growth": "-27.7% (active)"}, {"compound": "O=C(Nc1ccc(Oc2cccc(Cl)c2)c(Cl)c1)c1cccnn1", "growth": "63.3% (inactive)"}, {"compound": "CCN(CC)CCNC(=O)C(Cl)=C1C(Cl)=C(Cl)C(Cl)=C1Cl", "growth": "75.8% (inactive)"}, {"compound": "COc1cc(Cc2cc(-c3ccccc3)nn(Cc3ccccc3)c2=O)cc(OC)c1OC", "growth": "28.4% (inactive)"}, {"compound": "O=C(Nc1cc(C(F)(F)F)cc(C(F)(F)F)c1)Nc1ccc2oc(=O)ccc2c1", "growth": "-5.53% (active)"}, {"compound": "O=C1C(=O)N(Cc2ccc(-c3ccccc3)cc2)c2ccc(OC(F)(F)F)cc21", "growth": "25% (inactive)"}, {"compound": "Nc1nc2c(s1)CCc1cn(S(=O)(=O)c3ccccc3)cc1-2", "growth": "83.2% (inactive)"}, {"compound": "CO[C@H]1C[C@@H]2CC[C@@H](C)[C@@](O)(O2)C(=O)C(=O)N2CCCC[C@H]2C(=O)O[C@H]([C@H](C)C[C@@H]2CC[C@@H](OCCO)[C@H](OC)C2)CC(=O)[C@H](C)/C=C(\\C)[C@@H](O)[C@H](OC)C(=O)[C@H](C)C[C@H](C)\\C=C/C=C/C=C/1C", "growth": "26.9% (inactive)"}, {"compound": "Cc1ccc(NCSc2ccc(Cl)cc2)cc1", "growth": "-0.979% (active) and 43.6% (inactive)"}, {"compound": "CCN1CCN(C(=O)[C@]23CCC(C)(C)C[C@@H]2C2=CC[C@@H]4[C@@]5(C)CCC(=O)C(C)(C)[C@@H]5CC[C@@]4(C)[C@]2(C)CC3)CC1", "growth": "30.5% (inactive)"}, {"compound": "COc1ccc(C(=O)c2cc(C(=O)/C=C/c3c(Cl)cccc3Cl)c3cc(C)ccn23)cc1", "growth": "96.1% (inactive)"}]}]}
